Measurements as given in the supplement of paper PMC8728848.
The entries come from a sample that favours the strongest signals as a whole.

What was measured:
Assay in all cases: glycan array binding signal (z-score within array); higher = stronger binding
[1] = target: Neu5Ac(a2-8)Neu5Ac(a2-3)[Gal(b1-3)GalNAc(b1-4)]Gal(b1-4)Glc; settings: glycan notation: IUPAC condensed, linker removed; mutation: D229G
Outline: (§1)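 Glycan array data came from 3228 arrays in the Consortium for Functional Glycomics database, and only arrays with an available protein sequence were kept. Glycan names were put into IUPAC-condensed notation, and columns mapping to the same glycan were averaged. The binding signal is a within-array Z-score, averaged across arrays of one protein sequence run at different concentrations or buffers and across linkers. A negative Z-score can be read as non-binding.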

[2] = target: Neu5Ac(a2-8)Neu5Ac(a2-8)Neu5Ac(a2-3)[GalNAc(b1-4)]Gal(b1-4)Glc; settings: glycan notation: IUPAC condensed, linker removed; mutation: D229G
Outline: as §1

Neu5Gc(a2-6)GalNAc = settings: glycan notation: IUPAC condensed, linker removed; mutation: D229G
Outline: as §1

[3] = target: Fuc(a1-2)Gal(b1-3)GlcNAc(b1-2)Man(a1-3)[Fuc(a1-2)Gal(b1-3)GlcNAc(b1-2)Man(a1-6)]Man(b1-4)GlcNAc(b1-4)[Fuc(a1-6)]GlcNAc; settings: glycan notation: IUPAC condensed, linker removed
Outline: as §1

[4] = target: Fuc(a1-2)Gal(b1-3)GlcNAc(b1-3)[Gal(b1-4)GlcNAc(b1-6)]Gal(b1-4)Glc; settings: glycan notation: IUPAC condensed, linker removed
Outline: as §1

[5] = target: Fuc(a1-2)Gal(b1-4)GlcNAc(b1-3)GalNAc; settings: glycan notation: IUPAC condensed, linker removed
Outline: as §1

[6] = target: Fuc(a1-2)Gal(b1-4)[Fuc(a1-3)]GlcNAc(b1-2)[Fuc(a1-2)Gal(b1-4)[Fuc(a1-3)]GlcNAc(b1-4)]Man(a1-3)[Fuc(a1-2)Gal(b1-4)[Fuc(a1-3)]GlcNAc(b1-2)Man(a1-6)]Man(b1-4)GlcNAc(b1-4)GlcNAc; settings: glycan notation: IUPAC condensed, linker removed
Outline: as §1

[7] = target: Fuc(a1-2)[GalNAc(a1-3)]Gal(b1-4)Glc; settings: glycan notation: IUPAC condensed, linker removed
Outline: as §1

[8] = target: Fuc(a1-2)[GalNAc(a1-3)]Gal(b1-4)[Fuc(a1-3)]GlcNAc(b1-3)GalNAc; settings: glycan notation: IUPAC condensed, linker removed
Outline: as §1

[9] = target: Fuc(a1-3)[Gal(b1-4)]GlcNAc(b1-3)GalNAc; settings: glycan notation: IUPAC condensed, linker removed
Outline: as §1

[10] = target: Gal(b1-3)GlcNAc(b1-3)Gal(b1-4)GlcNAc(b1-6)[Gal(b1-3)GlcNAc(b1-3)]Gal(b1-4)Glc; settings: glycan notation: IUPAC condensed, linker removed
Outline: as §1

[11] = target: Gal(b1-4)GlcNAc(b1-6)Gal(b1-4)GlcNAc; settings: glycan notation: IUPAC condensed, linker removed
Outline: as §1

GalNAc(b1-3)Gal = settings: glycan notation: IUPAC condensed, linker removed
Outline: as §1

GalNAc(b1-4)Gal(b1-4)Glc = settings: glycan notation: IUPAC condensed, linker removed
Outline: as §1

GalNAc(b1-6)GalNAc = settings: glycan notation: IUPAC condensed, linker removed
Outline: as §1

[12] = target: GlcNAc(a1-4)Gal(b1-4)GlcNAc(b1-3)Gal(b1-4)[Fuc(a1-3)]GlcNAc(b1-3)Gal(b1-4)[Fuc(a1-3)]GlcNAc; settings: glycan notation: IUPAC condensed, linker removed
Outline: as §1

[13] = target: GlcNAc(b1-3)Gal(b1-3)GalNAc; settings: glycan notation: IUPAC condensed, linker removed
Outline: as §1

GlcNAc(b1-3)GalNAc = settings: glycan notation: IUPAC condensed, linker removed
Outline: as §1

Kdn(a2-3)Gal(b1-4)Glc = settings: glycan notation: IUPAC condensed, linker removed
Outline: as §1

Kdn(a2-6)Gal(b1-4)GlcNAc = settings: glycan notation: IUPAC condensed, linker removed
Outline: as §1

[14] = target: Man(a1-2)Man(a1-2)Man(a1-6)[Man(a1-3)]Man; settings: glycan notation: IUPAC condensed, linker removed
Outline: as §1

[15] = target: Man(a1-2)Man(a1-3)[Man(a1-2)Man(a1-6)]Man(a1-6)[Man(a1-2)Man(a1-2)Man(a1-3)]Man; settings: glycan notation: IUPAC condensed, linker removed
Outline: as §1

[16] = target: Man(a1-2)Man(a1-3)[Man(a1-2)Man(a1-6)]Man(a1-6)[Man(a1-2)Man(a1-2)Man(a1-3)]Man(b1-4)GlcNAc(b1-4)GlcNAc; settings: glycan notation: IUPAC condensed, linker removed
Outline: as §1

[17] = target: Man(a1-2)Man(a1-6)[Man(a1-3)]Man(a1-6)[Man(a1-2)Man(a1-2)Man(a1-3)]Man; settings: glycan notation: IUPAC condensed, linker removed
Outline: as §1

[18] = target: Man(a1-2)Man(a1-6)[Man(a1-3)]Man(a1-6)[Man(a1-2)Man(a1-2)Man(a1-3)]Man(b1-4)GlcNAc(b1-4)GlcNAc; settings: glycan notation: IUPAC condensed, linker removed
Outline: as §1

Man(a1-3)[Man(a1-6)]Man = settings: glycan notation: IUPAC condensed, linker removed
Outline: as §1

[19] = target: Man(a1-3)[Man(a1-6)]Man(a1-6)[Man(a1-2)Man(a1-3)]Man(b1-4)GlcNAc(b1-4)GlcNAc; settings: glycan notation: IUPAC condensed, linker removed
Outline: as §1

[20] = target: Man(a1-3)[Man(a1-6)]Man(a1-6)[Man(a1-3)]Man; settings: glycan notation: IUPAC condensed, linker removed
Outline: as §1

[21] = target: Man(a1-3)[Man(a1-6)]Man(a1-6)[Man(a1-3)]Man(b1-4)GlcNAc(b1-4)GlcNAc; settings: glycan notation: IUPAC condensed, linker removed
Outline: as §1

[22] = target: Neu5Ac(a2-3)Gal(b1-3)GalNAc(b1-3)Gal(a1-4)Gal(b1-4)Glc; settings: glycan notation: IUPAC condensed, linker removed
Outline: as §1

[23] = target: Neu5Ac(a2-3)Gal(b1-3)GlcNAc; settings: glycan notation: IUPAC condensed, linker removed
Outline: as §1

[24] = target: Neu5Ac(a2-3)Gal(b1-4)GlcNAc(b1-2)Man(a1-3)[GlcNAc(b1-2)Man(b1-4)GlcNAc(b1-2)Man(a1-6)]Man(b1-4)GlcNAc(b1-4)GlcNAc; settings: glycan notation: IUPAC condensed, linker removed
Outline: as §1

[25] = target: Neu5Ac(a2-3)Gal(b1-4)GlcNAc(b1-6)[Neu5Ac(a2-3)Gal(b1-3)]GalNAc; settings: glycan notation: IUPAC condensed, linker removed
Outline: as §1

[26] = target: Neu5Ac(a2-6)Gal(b1-4)GlcNAc(b1-2)Man(a1-3)Man(b1-4)GlcNAc(b1-4)GlcNAc; settings: glycan notation: IUPAC condensed, linker removed
Outline: as §1

Neu5Ac(a2-6)GalNAc = settings: glycan notation: IUPAC condensed, linker removed
Outline: as §1

[27] = target: Neu5Ac(a2-6)GalNAc(b1-4)GlcNAc; settings: glycan notation: IUPAC condensed, linker removed
Outline: as §1

[28] = target: Neu5Ac(a2-8)Neu5Ac(a2-8)Neu5Ac; settings: glycan notation: IUPAC condensed, linker removed
Outline: as §1

[29] = target: Neu5Ac(a2-8)Neu5Ac(a2-8)Neu5Ac(a2-8)Neu5Ac(a2-3)[GalNAc(b1-4)]Gal(b1-4)Glc; settings: glycan notation: IUPAC condensed, linker removed
Outline: as §1

[30] = target: Neu5Ac(b2-6)Gal(b1-4)GlcNAc; settings: glycan notation: IUPAC condensed, linker removed
Outline: as §1

[31] = target: Neu5Gc(a2-3)Gal(b1-4)GlcNAc; settings: glycan notation: IUPAC condensed, linker removed
Outline: as §1

| Binder | glycan array binding signal (z-score) [1] | glycan array binding signal (z-score) [2] | glycan array binding signal (z-score) (Neu5Gc(a2-6)GalNAc) | glycan array binding signal (z-score) [3] | glycan array binding signal (z-score) [4] | glycan array binding signal (z-score) [5] | glycan array binding signal (z-score) [6] | glycan array binding signal (z-score) [7] | glycan array binding signal (z-score) [8] | glycan array binding signal (z-score) [9] | glycan array binding signal (z-score) [10] | glycan array binding signal (z-score) [11] | glycan array binding signal (z-score) (GalNAc(b1-3)Gal) | glycan array binding signal (z-score) (GalNAc(b1-4)Gal(b1-4)Glc) | glycan array binding signal (z-score) (GalNAc(b1-6)GalNAc) | glycan array binding signal (z-score) [12] | glycan array binding signal (z-score) [13] | glycan array binding signal (z-score) (GlcNAc(b1-3)GalNAc) | glycan array binding signal (z-score) (Kdn(a2-3)Gal(b1-4)Glc) | glycan array binding signal (z-score) (Kdn(a2-6)Gal(b1-4)GlcNAc) | glycan array binding signal (z-score) [14] | glycan array binding signal (z-score) [15] | glycan array binding signal (z-score) [16] | glycan array binding signal (z-score) [17] | glycan array binding signal (z-score) [18] | glycan array binding signal (z-score) (Man(a1-3)[Man(a1-6)]Man) | glycan array binding signal (z-score) [19] | glycan array binding signal (z-score) [20] | glycan array binding signal (z-score) [21] | glycan array binding signal (z-score) [22] | glycan array binding signal (z-score) [23] | glycan array binding signal (z-score) [24] | glycan array binding signal (z-score) [25] | glycan array binding signal (z-score) [26] | glycan array binding signal (z-score) (Neu5Ac(a2-6)GalNAc) | glycan array binding signal (z-score) [27] | glycan array binding signal (z-score) [28] | glycan array binding signal (z-score) [29] | glycan array binding signal (z-score) [30] | glycan array binding signal (z-score) [31] |
| --- | --- | --- | --- | --- | --- | --- | --- | --- | --- | --- | --- | --- | --- | --- | --- | --- | --- | --- | --- | --- | --- | --- | --- | --- | --- | --- | --- | --- | --- | --- | --- | --- | --- | --- | --- | --- | --- | --- | --- | --- |
| Epa1-NP-mutant-D229G (Candida glabrata), Q6VBJ0 (protein) MILNPALFLNKCVCIYTTLILLLLTNGGYATSSNDISLASKDPTTFPLGCSPDITTPKKGLSMELYSYDFRKKGSYPCWDAAYLDPNYPRTGYKSHRLLAKVDGVTGNINFYYHATKGCTPQLGHLPASYNYPKPLTMTNFTMLLYGYFRPKVTGFHTFTISADDLLFVNFGAGNAFDCCRRDSSADHFGNYQAYAIWGSKTAKDELTVHLDAGVYYPIRLFYNNREYGGALSFTFKTESNENTVSDFSEYFFSLDDTEEGCPGLISYDSSCASVKTSKIIGIDYHTETPNENLVPITKTIYHLGIPCTGTTTTPLCGSGFYDPLANKCVTINTSSTSSVTKTTSHTTSKEVSFHSSISSQKTLIPKSIPSPYGPIKSQSIPTEMETSSEISSSEYAFSDVISTPSHSPYTKKHSSLNSSSYTSTVIHSLTSYSISQGIFSTSLSEQNITSKSSTDKFSTATSMSNNITQSSIIISQFSTNNENYTTTSMHTSSDKISTETLNNSISTTTSILFSNSSTILKNNTTIISSDKDTHYHPVNPTIVCSTNKTEIICASITQPSISNSNNHWSSSVLKFNSTTVRSTLPSSAGSNETSINVPFSSSTESNTSTSSTSTSNSKMVRSTLPSSAGSNETSISVPFSSSTESNTSTSSTSTSNSKMVRSTLPSSAGSNETSINVPFSSSTESNTSTSSTSTSNSKTVRSTPFSSAGIIMTSLSQRNNKSASSYASSNSKCYNTADSCRKVHSTPSYLLTSSYTSEGVDYDCSLVSTKLKINDTNCVNNKHTTKSCLKTSVTTTIPTLEIKTARKSSSNTIGLHSYPTSSPNKSISSAPIIGYISSFKTIKTASPSYQTSDLTTITTITSLNNPGSTAVENTHESNDKSRKTSSNDISSKHSVIKETKDAVESSNKSHQTNTLKCSSIIIASSSHNSYESLGGTTLTLTLSKVYSPQNNDTLPFLEISEVNPSRTVLPESSKMMQYLTSTEERNKTARNTIATNIVSISTFHFEGEGNAIRMGYTQLLLMLIGIIVMNIGT | 0.215 | -0.436 | -0.701 |  |  |  |  |  |  |  |  |  |  |  |  |  |  |  |  |  |  |  |  |  |  |  |  |  |  |  |  |  |  |  |  |  |  |  |  |  |
| RS2L (Ralstonia solanacearum), B5RXL5_RALSO (protein) MAQQGVFTLPANTSFGVTAFANAANTQTIQVLVDNVVKATFTGSGTSDKLLGSQVLNSGSGAIKIQVSVNGKPSDLVSNQTILANKLNFAMVGSEDGTDNDYNDGIAVLNWPLG |  |  |  | 0.443 | -0.211 | -0.205 | -0.175 | -0.244 | -0.233 | -0.24 | -0.246 | -0.255 | -0.243 | -0.247 | -0.243 | -0.12 | -0.245 | -0.249 | -0.242 | -0.251 | 6.32 | 6.92 | 3.42 | 5.7 | 5.97 | 7.32 | 6.99 | 5.11 | 5.42 | -0.25 | -0.247 | -0.245 | -0.254 | -0.245 | -0.244 | -0.242 | -0.243 | -0.22 | -0.252 | -0.242 |
